# Screening results (PubChem)
# An excerpt weighted towards active compounds, which were near 4.5% of everything screened.
# 697 NFkB inh = inhibitors of the PMA/ionomycin-induced NF-kB reporter in 697 B cells; 697 B-cell NF-kB luciferase reporter, 16 h; inhibition, % at 4 µM; 330,000 tested, 0.33% active; AID 435022; in the data active means inhibition above about 35%
# CSC inhib = cancer stem cell inhibition. cancer stem cell-like cells viability, luminescence. 300,000 tested, 1.1% active. inhibition, % at 7.5 µM; in the data active means inhibition above about 75%; tested in HMLE shEcad cells
# Jurkat NFkB inh = inhibitors of the PMA/ionomycin-induced NF-kB reporter in Jurkat cells; PMA/ionomycin-induced NF-kB luciferase reporter, luminescence; inhibition, % at 4 µM; 330,000 tested, 0.53% active; in the data active means inhibition above about 50%
# Beta apoptosis = blocks beta cell apoptosis | INS-1E cytokine-induced death, ATP luminescence, 48 h; percent of positive-control rescue, neutral wells zero | 300,000 tested, 0.8% active | protection from apoptosis, % (test concentration not listed);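 active means Every replicate reaches about 75%, or at least half do and their mean reaches it too, limit read from the data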;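 further: 0% = cytokine-treated negative control wells and 100% = positive control rescue; higher means more ATP so stronger rescue from cytokine killing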
# Mdm2 MdmX PPI = inhibitors of human Mdm2/MdmX interaction; O15151+Q00987; SaOS-2 split-luciferase Mdm2/MdmX complementation, luminescence; inhibition, % at 8 µM; 330,000 tested, 3% active;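 active means inhibition of at least 50% at 8 µM in the primary screen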
# Target sequence (O15151 whole entry, looked up): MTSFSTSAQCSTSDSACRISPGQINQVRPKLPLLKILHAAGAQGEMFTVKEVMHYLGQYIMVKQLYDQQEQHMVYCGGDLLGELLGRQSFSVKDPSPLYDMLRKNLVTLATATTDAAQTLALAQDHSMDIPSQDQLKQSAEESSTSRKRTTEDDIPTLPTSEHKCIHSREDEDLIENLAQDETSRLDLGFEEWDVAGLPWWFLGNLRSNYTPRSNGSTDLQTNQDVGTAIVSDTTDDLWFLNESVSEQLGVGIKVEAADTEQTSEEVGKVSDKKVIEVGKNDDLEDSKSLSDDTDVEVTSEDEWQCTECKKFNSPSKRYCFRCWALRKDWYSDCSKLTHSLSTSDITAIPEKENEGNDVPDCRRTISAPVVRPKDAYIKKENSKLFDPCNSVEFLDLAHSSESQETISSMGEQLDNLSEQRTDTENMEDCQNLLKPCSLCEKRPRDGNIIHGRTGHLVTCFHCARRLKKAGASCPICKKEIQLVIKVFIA
# Target sequence (Q00987 whole entry, looked up): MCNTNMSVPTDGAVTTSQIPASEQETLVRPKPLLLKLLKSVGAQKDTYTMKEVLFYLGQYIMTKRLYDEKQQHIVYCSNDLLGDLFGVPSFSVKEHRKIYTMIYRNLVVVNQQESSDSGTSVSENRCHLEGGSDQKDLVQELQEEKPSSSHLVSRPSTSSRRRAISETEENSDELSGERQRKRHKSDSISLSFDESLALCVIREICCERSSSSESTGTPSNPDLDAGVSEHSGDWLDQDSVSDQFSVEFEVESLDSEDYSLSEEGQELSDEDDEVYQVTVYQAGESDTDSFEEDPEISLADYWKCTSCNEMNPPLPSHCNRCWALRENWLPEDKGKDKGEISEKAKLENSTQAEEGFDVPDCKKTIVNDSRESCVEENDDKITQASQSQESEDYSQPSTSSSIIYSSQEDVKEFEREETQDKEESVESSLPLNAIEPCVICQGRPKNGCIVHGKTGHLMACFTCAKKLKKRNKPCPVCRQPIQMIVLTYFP
# Gli-Sufu block = blocks Gli-Sufu signaling in a luciferase reporter | Sufu-KO-LIGHT fibroblasts, Gli luciferase reporter luminescence | inhibition, % at 5 µM | 340,000 tested, 0.74% active | AID 588413;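 active means inhibition above about 55%, limit read from the data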;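 further: 0% = DMSO-treated cells and 100% = wells with medium but no cells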
# Mdm2-MdmX conf = confirmation of human Mdm2/MdmX interaction inhibitors; AID 489028; shares compounds with Mdm2 MdmX PPI; inhibition, % at 8 µM; 10,000 tested, 55% active; Mdm2-MdmX binding, luminescent assay; in the data active means inhibition above about 40%
# FLuc counter = counter-screen for Mdm2/MdmX inhibitors: full-length luciferase | shares compounds with Mdm2 MdmX PPI | SaOS-2 full-length luciferase counterscreen, luminescence | inhibition, % at 8 µM | 6,200 tested, 77% active;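 active means mean inhibition at 8 µM reaching about 37%, which flags the compound as non-specific, limit read from the data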;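 further: p53-null SaOS-2 cells with luciferase driven by a doxycycline-inducible promoter; compound on cells about two nights before reading with doxycycline added after day one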
# Gli-Sufu confirm = Gli-SUFU antagonism confirmation, single concentration | 2,500 tested, 40% active | Sufu-KO-LIGHT cells, Gli luciferase reporter, luminescence | inhibition, % at 5 µM | shares compounds with Gli-Sufu block;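 active means mean inhibition at 5 µM reaching about 45%, limit read from the data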;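 further: plate controls were DMSO-treated cells for no effect and wells lacking cells for full effect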
# SufuKO cytotox = counter-screen for Gli-SUFU antagonists: cytotoxicity | shares compounds with Gli-Sufu block | Sufu-KO-LIGHT cells cytotoxicity, ATP luminescence | 2,500 tested, 32% active | cytotoxicity, % at 5 µM;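 active means mean cytotoxicity at 5 µM above about 25%, limit read from the data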;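 further: cells exposed to compound overnight for roughly 16 to 18 hours; plate controls were DMSO wells with cells for no effect and medium without cells for full effect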
# Wnt3a cs = Wnt3a reporter inhibition counter-screen; Wnt-LIGHT cells, Wnt3a-driven luciferase reporter, luminescence; shares compounds with Gli-Sufu block; inhibition, % at 6.25 µM; 2,500 tested, 20% active;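 active means mean inhibition above about 25%, limit read from the data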
# The depositor's hits bear a star; x = no result shown.
SMILES,697 NFkB inh,CSC inhib,Jurkat NFkB inh,Beta apoptosis,Mdm2 MdmX PPI,Gli-Sufu block,Mdm2-MdmX conf,FLuc counter,Gli-Sufu confirm,SufuKO cytotox,Wnt3a cs
Fc1ccc(-n2nnnc2-c2cnc(-c3cccs3)nc2C(F)(F)F)cc1,-45,22,12,26,56*,51,44*,59*,56*,31*,-13
COC(=O)c1[nH]c2c(c1C)C(=O)CC(c1ccccc1)C2 (stereo not given),-50,56,45,39,70*,57*,55*,89*,52*,53*,-24
CCCCOc1ccc2ccccc2c1C=O,-60,-21,-31,-2,-9,-31,x,x,x,x,x
CC(Oc1ccc(Br)cc1Br)C(=O)Nc1cccnc1Cl (stereo not given),-4,7,17,2,18,52,x,x,9,11,-31
COc1ccc2c(c1OC)C(C1c3c(cc4c(c3OC)OCO4)CCN1C)OC2=O (stereo not given),-8,-9,7,-4,-33,2,x,x,x,x,x
O=C(Cc1ccc(NC(=O)C2CCN(C(=O)C3CCCC3)CC2)cc1)Nc1cccc(C(=O)N2CCCCC2)c1,x,x,x,x,x,7,x,x,x,x,x
O=C(COC(=O)c1ccccc1O)Nc1cccc(S(=O)(=O)N2CCCC2)c1,8,-12,7,-1,10,0,x,x,x,x,x
COc1ccc(CCNC(=O)CCCN2C(=O)C(c3ccccc3)Oc3cccnc32)cc1OC (stereo not given),-26,-9,2,-4,13,33,x,x,x,x,x
O=C(CN(C(=O)c1csnn1)c1ccc(Cl)cc1)NCc1ccc2c(c1)OCO2,-6,0,-10,3,-21,53,x,x,2,5,-12
CN(C)CC/C=C1\c2ccccc2Sc2ccc(Cl)cc21,-2,8,-6,-4,42,11,x,x,x,x,x
C[n+]1c2n(c3ccccc31)N=C(c1ccc(-c3ccccc3)cc1)CS2,12,39,43,108*,80*,87*,61*,26,89*,32*,12
Cc1ccc(-c2cc3cccc[n+]3cc2-c2ccc(C)cc2)cc1,-81,4,50,110*,52*,86*,43*,48*,89*,27*,48*
O=C(COc1ccccc1)Nc1nnc(S(=O)(=O)N2CCCCC2)s1,4,4,13,3,3,52,x,x,12,21,-16
CCOc1ccc(OCc2ccc(C(=O)NN=Cc3ccc[nH]3)cc2)cc1,-87,92*,-16,123*,84*,80*,73*,28,80*,18,-21
Cc1cc(C)c(C(=O)N2CCCC(N3CCN(c4ccc(F)cc4)CC3)C2)o1 (stereo not given),4,6,13,1,3,-9,x,x,x,x,x
O=C(NC(Nc1nc2ccc([N+](=O)[O-])cc2s1)(C(F)(F)F)C(F)(F)F)c1cccnc1,-18,70,13,119*,100*,84*,94*,22,87*,35*,81*
COc1ccc(OCC(O)Cn2c(=N)n(Cc3ccccc3)c3ccccc32)cc1 (stereo not given),-13,16,27,28,54*,52,43*,65*,33,31*,-14
Cc1cc(Nc2ccc([N+](=O)[O-])cc2)c2ccccc2n1,-12,-1,-4,41,93*,56*,70*,55*,38,13,3
Cc1ccccc1OCCC(=O)OCC(=O)N(C)c1c(N)n(Cc2ccccc2)c(=O)[nH]c1=O,14,-6,10,2,7,-4,x,x,x,x,x
O=C(NCc1ccccc1)C1=C[C@@H](c2ccccc2)C[C@@H](OCc2ccc(CO)cc2)O1,-5,-12,-22,1,-17,1,x,x,x,x,x
CCCCCCc1cc2cc(C(=O)Nc3ccccc3)c(=O)oc2cc1O,-85,100*,28,112*,97*,73*,61*,57*,64*,30*,79*
CCOC(=O)/C(=C\Nc1ccccc1C(F)(F)F)Sc1ncc(C(F)(F)F)cc1Cl,-17,-1,-11,9,-3,4,x,x,x,x,x
COCC(C)n1c(C)cc(C(=O)COC(=O)c2cc(=O)[nH]c3ccccc23)c1C (stereo not given),-8,2,-7,3,58*,51,68*,97*,69*,26*,81*
COc1ccc(C(C(=O)NCc2ccc(F)cc2)N(C(=O)c2csnn2)C2CC2)cc1 (stereo not given),-4,-6,0,-3,-22,14,x,x,x,x,x
Cc1nc2ncccn2c1-c1csc(Nc2ccc(O)cc2)n1,3,x,3,x,72*,55*,68*,66*,52*,19,-35
SMILES,697 NFkB inh,CSC inhib,Jurkat NFkB inh,Beta apoptosis,Mdm2 MdmX PPI,Gli-Sufu block,Mdm2-MdmX conf,FLuc counter,Gli-Sufu confirm,SufuKO cytotox,Wnt3a cs
Nc1cc(N)c(OCC(F)(F)F)cc1OCC(F)(F)F,-7,-7,3,6,78*,68*,14,x,23,2,24
CC(C)(C)c1ccc(C(=O)NCCOc2ccccc2F)cc1,-151,0,-65,4,62*,55*,73*,148*,74*,18,89*
CN(c1ccccc1)S(=O)(=O)c1cccc(NC(=O)c2ccc(=O)[nH]n2)c1,-31,-4,13,10,22,4,x,x,x,x,x
CCN(CC)C(=O)CCCc1c[nH]c2ccccc12,5,-14,11,-5,32,-19,x,x,x,x,x
Cc1cc(/C=N/n2cnnc2)c(C)n1-c1ccc(OCc2ccc(F)cc2)cc1,-93,x,7,x,65*,74*,35,78*,74*,28*,22
COc1ccc(S(=O)(=O)N(CC(=O)NCc2ccncc2)c2ccc(C)cc2)cc1OC,12,-8,13,1,16,3,x,x,x,x,x
Cc1nc2c(-c3ccc(Cl)cc3)cnn2c(N)c1-c1ccc(F)cc1,-248,58,-51,17,88*,63*,85*,105*,81*,18,84*
